Sfp PPTase inh = inhibitors of Bacillus subtilis Sfp phosphopantetheinyl transferase; Potency, µM, for the others: largest response in the series, negative = inhibition, actives largely listed as inhibitors; hit rate 3.5% among 310,000; Biochemical Sfp PPTase activity, qHTS;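 note: the enzyme is Sfp with the accession as filed and its product quenches rhodamine fluorescence; 0% = enzyme reaction without inhibitor and -100% = no enzyme wells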
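After 15 min at room temperature with compound, 15 nM Sfp received 5 uM rhodamine-CoA plus 12.5 uM BHQ-2-ybbR (50 mM Hepes pH 7.6, 10 mM MgCl2). Rate came from the fluorescence difference over 30 min, ex 525/em 598 nm.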
G9a block = G9a (human) methyltransferase inhibition; Q96KQ7; G9a H3K9 monomethylation, AlphaScreen, 2 h; Potency, µM (top dose mostly 102 µM), inactives show at the top dose activity, negative = inhibition, hits mostly inhibitors; hit rate 8.8% among 350,000; AID 504332; note: % is set by controls: 0 for no effect and ±100 for the full control effect; nearly all actives have a fitted effect of over 75% in size
Target sequence (Q96KQ7 913-1193 limits assumed): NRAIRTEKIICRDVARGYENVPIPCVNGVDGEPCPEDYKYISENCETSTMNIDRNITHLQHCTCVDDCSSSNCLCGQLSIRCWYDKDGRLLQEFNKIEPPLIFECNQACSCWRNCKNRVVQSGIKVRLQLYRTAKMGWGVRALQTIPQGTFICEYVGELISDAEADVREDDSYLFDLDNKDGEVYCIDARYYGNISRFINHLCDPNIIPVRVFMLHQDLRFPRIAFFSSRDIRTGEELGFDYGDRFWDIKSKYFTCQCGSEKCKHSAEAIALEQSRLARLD
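AlphaScreen detection with an anti-monomethyl H3K9 antibody quantified product after a 2 h room-temperature reaction containing 500 nM biotinylated H3K9 peptide, 20 µM SAM and 20 nM enzyme, which had been preincubated 15 min with compound.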
BAZ2B block = BAZ2B (human) inhibition; Potency, µM (titrated, usually from 114 µM), for the others: at the top dose activity change, negative = inhibition, usual class: inhibitors; hit rate 4.4% among 360,000; AID 504333; AlphaScreen BAZ2B-H3K14Ac peptide displacement; note: % is set by controls: 0 for no effect and ±100 for the full control effect; nearly all actives have a fitted effect of over 60% in size
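BAZ2B 50 nM plus b-H3(5-23)K14Ac 50 nM, PBS pH 7.4/0.01% Tween-20, 30 min RT; compound added (max 110 uM), 30 min RT; streptavidin donor/Ni-chelate acceptor beads 10 ug/mL final, 20 min dark; AlphaScreen read.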
HP1b chromo inh = inhibitors of HP1-beta chromodomain binding to methylated histone tails. P83916. AlphaScreen HP1-beta / biotin-H3K9me3 peptide binding. Potency, µM (top dose mostly 114 µM), for the others: at the highest dose activity change, negative = inhibition, most hits filed as inhibitors. hit rate 0.56% among 390,000; note: nearly all actives have a fitted effect of over 70% in size
Target sequence (P83916 whole entry, looked up): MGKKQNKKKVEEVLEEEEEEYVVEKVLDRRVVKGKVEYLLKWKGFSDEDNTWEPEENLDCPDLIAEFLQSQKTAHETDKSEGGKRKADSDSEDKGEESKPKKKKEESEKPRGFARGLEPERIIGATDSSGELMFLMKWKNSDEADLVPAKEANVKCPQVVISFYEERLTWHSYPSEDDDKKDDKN
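AlphaScreen: HP1-beta (50 nM) preformed 30 min with biotin-H3(1-18)K9me3 peptide (50 nM) in PBS pH 7.4, 0.01% Tween-20. Compound added for 30 min at RT, then streptavidin donor/nickel chelate acceptor beads (10 ug/mL) for 30 min.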
JMJD2A Tudor inh = JMJD2A Tudor domain (human) inhibition | AlphaScreen JMJD2A-Tudor / H3K4me3 peptide binding | O75164 | hit rate 4.4% among 390,000 | AID 504339 | Potency, µM (series often up to 114 µM), for inactives: top-dose activity change, negative = inhibition, most hits filed as inhibitors; note: % is set by controls: 0 for no effect and ±100 for the full control effect; nearly all actives have a fitted effect of over 50% in size
Active calls of the source: *; ? = inconclusive; . = not tested or not shown; [ ] = remark or other dose. Only some compounds are listed: those with a hit (about 12% of all), similar ones and a draw of the others. Calls come from the whole dose curve; as a rule, active = well fitted curve in the direction sought with a large enough effect; inconclusive = small, poorly fitted or top-dose-only effect, or another doubt; inactive = no such curve, though single readings can be large; an effect the other way counts as inactive or inconclusive. Potency is the fitted concentration of half-maximal effect.

SMILES	Sfp PPTase inh	G9a block	BAZ2B block	HP1b chromo inh	JMJD2A Tudor inh
COc1ccc(CNC(=O)CCCOc2cc(=O)n(C)c3ccccc23)cc1	6.9%	25.8%	4.3%	14.9%	-17.1%
COCCOC(=O)C(CC(=O)O)NCc1ccco1 (stereo not drawn)	?	.	-6.5%	-7.6%	?
COc1ccc(C(=O)NC(=S)Nc2nc(C)c(C(=O)N(C)C)s2)cc1	63.1µM*	?	?	4.1%	-26.5%
CC(=O)Nc1cccc(NC(=O)c2cc(-c3ccccn3)nc3ccc(Cl)cc23)c1	-7.0%	17.3%	7.4%	16.0%	-13.7%
CCS(=O)(=O)N1CCC(C(=O)Oc2ccccc2)CC1	12.7%	.	-4.9%	27.7%	-7.7%
Cc1ccc(Cc2ccc(C(=O)NNC(N)=S)o2)cc1	1.7%	56.2µM*	-2.5%	-9.2%	-33.0%
O=C(CC1CC2CCC1C2)Nc1nc(-c2ccccn2)cs1 (stereo not drawn)	35.5µM*	20µM*	44.7µM*	8.3%	-22.8%
CCN(CC)c1nc(C)c2c(c1C#N)CC(C)(C)OC2	-1.3%	2.7%[59 µM]	24.4%	80.3%	21.7%
CC(=O)Nc1cc(C(=O)N(C)Cc2ccco2)ccc1Sc1ccc(Cl)cc1	-9.6%	0.0%[59 µM]	-6.5%	-1.2%	-25.0%
Cc1ccnc(NS(=O)(=O)c2ccc(NC(=O)Cc3cccs3)cc2)n1	2.1%	4.8%[12.7 µM]	50.1µM*	-33.0%	31.6µM*
Cc1ccc(S(=O)(=O)/N=C2/NC(=O)/C(=C\c3ccco3)S2)cc1	15.0%	39.8µM*	-13.3%	-0.3%	-31.3%
CCCN1CCc2c(sc(NC(=O)CCS(=O)(=O)c3ccccc3)c2C(N)=O)C1	-0.5%	?	-17.2%	-5.8%	-10.4%
CCOc1ccc(N=Nc2cc(C(C)C)ccc2O)cc1	6.2%	20µM*	5.62µM*	14.1µM*	17.8µM*
Cc1ccc(/C=c2\sc3nc(-c4ccccc4Br)nn3c2=O)o1	?	3.55µM*	50.1µM*	0.7%	50.1µM*
Cn1c(=O)[nH]c(=O)c2[nH]c(N(Cc3ccccc3)Cc3ccccc3)nc21	89.1µM*	50.1µM*	?	-19.7%	?
CCN(CCNC(=O)C1CCN(c2nnc(-n3cccc3)s2)CC1)c1ccccc1	11.3%	15.8µM*	-33.5%	11.2%	-29.7%
Cc1cc2nc(SCC(=O)O)nc(C)c2cc1C	7.9%	9.4%[12.7 µM]	7.5%	16.0%	0.0%
C=C(C)CSc1nc2nc(C)c(Br)cc2[nH]1	8.2%	7.08µM*	1.1%	.	.
COC(=O)C(CC(=O)c1ccc(Cl)cc1)c1ccc(C)cc1 (stereo not drawn)	-3.9%	47.4%[59 µM]	93.9%	203.4%	104.3%
CCC1=NN(C(=O)c2ccccc2O)C(O)(c2ccccc2)C1 (stereo not drawn)	9.3%	3.4%	50.1µM*	13.0%	7.08µM*
COc1ccc(Nc2nnc(SCC(=O)NC(=O)Nc3ccc4c(c3)OCCO4)s2)cc1	-11.5%	-112.8%[59 µM]	-2.4%	31.1%	-13.0%
CCOCCCNCC(=O)Nc1ccccc1N1CCOCC1	-24.9%	11.2µM*	35.5µM*	?	3.98µM*
O=C(NNc1c2ccccc2nc2ccccc12)c1ccccc1Cl	7.4%	25.8%	-33.2%	28.4%	-3.1%
CCNC(=S)NC(=NCc1cccnc1)Nc1nc(C)cc(C)n1	25.1µM*	.	0.8%	32.2%	-4.7%
Nc1cnc(Br)cc1Br	-8.8%	9.0%	4.3%	11.8%	-11.0%
SMILES	Sfp PPTase inh	G9a block	BAZ2B block	HP1b chromo inh	JMJD2A Tudor inh
Cc1cccc(OCC(=O)N2CCN(C(=O)c3cccs3)CC2)c1	6.4%	30.7%	19.7%	25.6%	1.6%
COC(=O)C1(Cc2ccc(O)cc2)OC(=O)C(O)=C1c1ccc(O)cc1 (stereo not drawn)	-26.5%	?	79.4µM*	-25.9%	56.2µM*
CCN(CC)CCN(C(=O)C1=COCCO1)c1nc2cc3c(cc2s1)OCO3	3.2%	0.2%[59 µM]	-27.0%	37.2%	-10.5%
O=C(O)CN1C(=O)/C(=C2\C(=O)N(Cc3ccccc3Cl)c3ccccc32)SC1=S	-5.3%	14.1µM*	?	-35.9%	?
O=C(NCCSc1c[nH]c2ccccc12)c1c(F)cccc1F	-11.1%	.	-2.0%	23.5%	-5.6%
CCC(c1nnnn1Cc1ccccc1)N(Cc1ccccc1)Cc1cc2cc(C)ccc2[nH]c1=O (stereo not drawn)	.	.	.	-3.4%[57 µM]	-10.8%[57.1 µM]
S=C(NCc1cccnc1)Nc1ccc(Cl)cc1	11.9%	30.7%[0.501 µM]	-28.8%	9.5%	-8.4%
O=C1C(=O)N(Cc2ccco2)C(c2cccs2)/C1=C(\O)c1cccc([N+](=O)[O-])c1 (stereo not drawn)	44.7µM*	23.5%[59 µM]	-30.2%	32.4%	-18.8%
O=C(c1ccc2ncsc2c1)N1CCN(c2cccc(C(F)(F)F)c2)CC1	.	?	-1.4%	20.8%	-17.7%
Cc1csc(/N=C/c2ccc([N+](=O)[O-])cc2)n1	7.6%	?	-29.0%	8.2%	-17.4%
O=C(Nc1ccc(C(=O)N2CCOCC2)cc1)C1CCCC1	.	.	.	25.0%	-9.6%
CC(C)(O[C@@H]1O[C@H](CO)[C@@H](O)[C@H](O)[C@H]1O)[C@@H]1CC=C(C(=O)O)CC1	.	-11.0%[2.33 µM]	2.8%	35.1%	-0.7%
Cc1ccnc(SCC(=O)N2CCN(C(c3ccccc3)c3ccccc3)CC2)n1	-6.6%	44.7µM*	-2.0%	36.2%	-18.0%
COc1ccc(CCC(=O)N2c3ccccc3CC2C)cc1 (stereo not drawn)	-15.1%	3.8%[12.7 µM]	32.7%	34.9%	7.7%
CCC(=O)Nc1nc(C)c(-c2csc(Nc3ccccn3)n2)s1	?	39.8µM*	39.8µM*	-15.6%	?
O=C(OCc1nnc(-c2ccccc2Br)o1)c1ccco1	.	.	.	64.6%	-7.2%
COc1cccc(NC(=O)C(=O)N/N=C(\C)CC(=O)Nc2ccc(NC(C)=O)cc2)c1	10.4%	70.8µM*	-15.5%	37.5%	-6.2%
COc1cccc(OC)c1OCCCNC1CCCC1	-21.9%	.	?	?	25.1µM*
Cc1ccc(C(=O)N/C(=C/c2ccc(N(C)C)cc2)C(=O)NCC2CCCO2)cc1 (stereo not drawn)	7.5%	28.2µM*	-4.0%	1.1%	-29.8%
CCC(=O)Oc1ccc(C2NC(=O)c3ccccc3O2)cc1OC (stereo not drawn)	16.1%	10.4%	-3.7%	10.7%	?
COCCn1c(C)cc(C(=O)COC(=O)c2c(C)nn(Cc3ccccc3)c2C)c1C	-0.8%	79.4µM*	?	?	?
